Data from PubChem BioAssay (NCATS).
Records with an inconclusive call do not appear. The source made the active and inactive calls. Calls follow the shape of the dose curve; as a rule, active = well fitted activation curve with a large enough effect in the main read-out, with a control signal flat (not every such curve was filed as active); inconclusive = small, poorly fitted or top-dose-only effect, or effect the other way, or a change in a side signal; inactive = flat fitted curve, though single readings scatter.

biological target: 3',5'-cyclic-AMP phosphodiesterase 4B (Homo sapiens) (UniProt Q07343); test: qHTS Assay for Inhibitors of PDE-IV (AID 607); settings: HEK293 ACTOne CNG channel cells, membrane potential fluorescence; series mostly up to 22.9 µM
Description: NIH Chemical Genomics Center [NCGC]
NIH Molecular Libraries Screening Centers Network [MLSCN]
The cyclic nucleotide phosphodiesterases (PDEs) are proteins that catalyze hydrolysis of 3', 5'-cyclic nucleotides, such as cyclic adenosine monophosphate (cAMP) and cyclic guanosine monophosphate (cGMP), to their corresponding 5'-nucleotide monophosphates. These enzymes play an important role in controlling cellular concentrations of cyclic nucleotides and have a central role in a variety of intracellular signaling events. cAMP PDEs are emerging as a promising class of drug targets in asthma and cardiovascular disease therapeutic areas.
There are no commercially available cell-based screening assays for PDE inhibitors: currently biochemical assays are done using pure substrates (cAMP or cGMP) and purified recombinant PDE enzymes. As with other biochemical screens on intracellular targets, false positives and false negatives may result from issues involving cell membrane permeability, cellular metabolism, and the like.
Here we report the development of a cell-based screening assay for cAMP phosphodiesterase (PDE) inhibitors. The assay is based on the BD ACTOne# technology (BD Biosciences) which utilizes a modified cyclic nucleotide-gated channel (CNG) to monitor intracellular cAMP changes in live cells. The CNG channel is localized on the plasma membrane, and opens when the intracellular cAMP level increases, resulting in ion flux and cell membrane depolarization. The influx of cations through the CNG channel can be quantified using membrane potential (MP) dyes. We modified the BD ACTOne technology to allow the detection of PDE inhibitors, and performed an inhibitor screen for PDE-IV, which is expressed endogenously in HEK293 cells. We optimized this assay in homogeneous 1536-well plate assay format for high throughput screening.
NCGC Assay Protocol Summary:
The medium contained 10% FBS (Invitrogen), 2 mM L-glutamine, and 250 ug/ml G418 (Cellgro) and 1 ug/ml puromycin (Clontech). ACTOneTM parental cells (BD Biosciences) were maintained in the same medium without puromycin.
The activity of the CNG channel was measured by BD ACTOneTM membrane potential dye kit (BD Biosciences). Forskolin, a positive control for cAMP activation and RO 20-1724, a PDE inhibitor, were both purchased from Sigma and solublized in DMSO.
Sequence,Parameter,Value,Description
1,Reagent,3 uL,1000 cells/well 1536 TC treated Black plate
3,Compound,0.5 uL,Kalypsys dispense RO 20-1724 100 uM final [A]
4,Reagent,3 uL,BD membrane potential dye
6,Compound,23 nL,Final concentration was 0.7nM to 22.9uM
8,Detector,EX 535 / EM 590 [B],Envision
Footnotes: [A] The stock 2 mM RO 20-1724 PDE inhibitor was made in 10 % DMSO. Parental cell line received 10 uM forskolin + 100 uM RO. [B] Envsion settings: Bottom Excitation 535/20 nm top emission 590/20, gain of 150 and 5 flashes per well.
Keywords: PDE, PDE-IV, cytotoxicity, flourescence, MLSMR, MLSCN, NIH Roadmap, qHTS, NCGC

Sequence of 3',5'-cyclic-AMP phosphodiesterase 4B (Homo sapiens) (Q07343 whole entry, looked up): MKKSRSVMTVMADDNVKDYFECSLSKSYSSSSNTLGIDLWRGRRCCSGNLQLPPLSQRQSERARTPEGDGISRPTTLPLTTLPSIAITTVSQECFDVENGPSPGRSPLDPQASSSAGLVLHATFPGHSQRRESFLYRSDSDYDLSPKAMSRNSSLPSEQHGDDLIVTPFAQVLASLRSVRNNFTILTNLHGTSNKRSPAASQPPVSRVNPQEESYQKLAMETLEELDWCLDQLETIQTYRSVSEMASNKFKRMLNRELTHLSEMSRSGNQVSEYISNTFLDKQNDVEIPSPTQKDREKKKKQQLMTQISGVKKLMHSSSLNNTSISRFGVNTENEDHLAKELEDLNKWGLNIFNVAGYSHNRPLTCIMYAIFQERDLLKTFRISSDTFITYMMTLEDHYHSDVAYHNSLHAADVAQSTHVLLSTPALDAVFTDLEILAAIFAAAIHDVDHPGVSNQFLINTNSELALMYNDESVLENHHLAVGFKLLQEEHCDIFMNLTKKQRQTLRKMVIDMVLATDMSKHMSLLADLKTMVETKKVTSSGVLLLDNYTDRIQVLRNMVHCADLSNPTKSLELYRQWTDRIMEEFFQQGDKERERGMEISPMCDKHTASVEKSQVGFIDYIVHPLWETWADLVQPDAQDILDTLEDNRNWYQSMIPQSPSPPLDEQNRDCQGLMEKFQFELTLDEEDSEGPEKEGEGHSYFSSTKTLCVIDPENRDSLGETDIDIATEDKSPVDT

How did the outcome turn out when NC(=O)CN1CCCC1=O was run?
The outcome was “inactive”.

Which outcome does the source give for Oc1ccc2[nH]cc(CCCCN3CC=C(c4ccccc4)CC3)c2c1 here?
Its outcome is “inactive”.

How did the outcome turn out when COC(=O)C1=CCCN(C)C1 was run?
The outcome was “inactive”.

How did the outcome turn out when CN1[C@@H]2CC[C@H]1CC(OC(=O)c1cc(Cl)cc(Cl)c1)C2 (stereo partly drawn) was run?
Its outcome is “inactive”.

Which outcome does the source give for COc1ccc(CN2CCNCC2)c(OC)c1OC here?
The outcome was “inactive”.

With OC(c1ccccc1)(c1ccccc1)C1CCNCC1 as the compound, how does the outcome read?
Its outcome is “inactive”.

How did the outcome turn out when COc1ccc(C(=O)N2CCCC2=O)cc1 was run?
The outcome was “inactive”.

For O=C(O)c1nn(Cc2ccc(Cl)cc2Cl)c2ccccc12, which outcome is on record?
Its outcome is “inactive”.

CCCCCCCCC(=O)NCc1ccc(O)c(OC)c1 was tested. Which outcome did it give?
The outcome was “inactive”.

For CC(C)[N+](C)(CCC(C(N)=O)(c1ccccc1)c1ccccc1)C(C)C, which outcome is on record?
Its outcome is “inactive”.

With C[C@H](N)[C@H](O)c1ccc(O)c(O)c1 as the compound, how does the outcome read?
Its outcome is “inactive”.

With c1ccc2nc(N3CCNCC3)ccc2c1 as the compound, how does the outcome read?
Its outcome is “inactive”.

With O=C(CCCN1CCC(n2c(=O)[nH]c3ccccc32)CC1)c1ccc(F)cc1 as the compound, how does the outcome read?
Its outcome is “inactive”.
